This is a sample that favours compounds with a hit; in the whole collection about 2.4% have one here.
D2 antag: HTS Assay for Allosteric Antagonists of the Human D2 Dopamine Receptor: Primary Screen for Antagonists; inhibition, % at 10 µM; D(2) dopamine receptor (Homo sapiens), P14416; HEK293 TREx D2 cells, calcium flux, dopamine EC80; 340,000 tested, 2% active; in the data active = inhibition above about 30%; inactive = below that, where a call was filed; also: 0% is about no effect
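Compounds are added to dye-loaded, induced HEK293 T-REx cells coupled to calcium release via D2; after a 3 min kinetic read an EC80 dopamine stimulus is given and fluorescence is recorded for 3 more min.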
D2 PAM-1: HTS Assay for Positive Allosteric Modulators of the Human D2 Dopamine Receptor: Primary Screen for Potentiators. potentiation, % at 10 µM. HEK293 T-REx D2, calcium flux, EC20 dopamine potentiation. AID 485347, 2010. 340,000 tested, 0.34% active. D(2) dopamine receptor (Homo sapiens), P14416;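 active = potentiation over 3 SD above the plate norm, cut at about 30% in these data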; also: 0% is about no effect
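Using a no-wash calcium dye in inducible, force-coupled HEK293 Trex cells expressing D2, we tracked fluorescence each second for 180 s after compound, then for 180 s after EC20 dopamine to detect augmented signalling.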
D2 PAM-2: Beta-Arrestin HTS for Positive Allosteric Modulators of the Human D2 Dopamine Receptor: Potentiators | D(2) dopamine receptor (Homo sapiens), P14416 | DiscoveRx D2 beta-arrestin cells, luminescence, 90 min; 100% = 57 uM dopamine signal | potentiation, % (no concentration beside the values) | 360,000 tested, 0.23% active | AID 624464, 2012; in the data active = potentiation above about 50%; inconclusive = mostly about 30% to 49%
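PathHunter D2 cells, attached overnight at 37 deg C, received compound in DMSO plus dopamine at EC20 (50 nM final) for 90 min at 37 deg C. Beta-arrestin recruitment was read as luminescence after 1 h with detection reagent at ambient temperature.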
D2 ag-1: HTS Assay for Allosteric Agonists of the Human D2 Dopamine Receptor: Primary Screen for Agonists. D(2) dopamine receptor (Homo sapiens), P14416. 340,000 tested, 0.53% active. HEK293 T-REx D2 cells, calcium flux agonist mode. activation, % at 2 µM. AID 485358, 2010;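 active = activation over 3 SD above normal in the single-dose calcium agonist read, cut at about 30% in these data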; also: 0% is about no effect
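Calcium-flux readout, 1 cycle/sec over 180 s following compound pin transfer, in inducible HEK293 Trex D2 cells (force-coupled); dopamine controls included. Positive calcium responses during this window marked compounds as potential agonists.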
D2 ag-2: Beta-Arrestin HTS for Positive Allosteric Modulators of the Human D2 Dopamine Receptor: Agonists | D(2) dopamine receptor (Homo sapiens), P14416 | DiscoveRx PathHunter D2 beta-arrestin, luminescence, 90 min; 100% = 57 uM dopamine signal | activation, % (test concentration not listed) | AID 624465, 2012 | 360,000 tested, 0.084% active; in the data active = activation above about 40%; inconclusive = between about 15% and that limit
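Agonist mode: compounds alone added to overnight-plated D2 PathHunter cells for 90 min at 37 C, with 57 uM final dopamine (EC100) defining full response. Beta-arrestin recruitment detected by chemiluminescent reagent, read after 1 h at ambient temperature.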
D3 arrestin ag: qHTS of D3 Dopamine Receptor Agonist: D3 Dopamine Receptor B-arrestin Agonist Confirmatory Assay; shares compounds with D2 ag-1; 2,300 tested, 4% active; DiscoveRx D3 beta-arrestin cells, luminescence, 90 min; Potency, µM (highest dose often 76.9 µM), for inactives: at the highest dose activation, most hits filed as activators;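 also: potency is read from the fitted curve at half-maximal effect; 100% = dopamine control response; nearly all actives have a fitted effect of over 70% in size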
Target sequence (P35462 whole entry, looked up): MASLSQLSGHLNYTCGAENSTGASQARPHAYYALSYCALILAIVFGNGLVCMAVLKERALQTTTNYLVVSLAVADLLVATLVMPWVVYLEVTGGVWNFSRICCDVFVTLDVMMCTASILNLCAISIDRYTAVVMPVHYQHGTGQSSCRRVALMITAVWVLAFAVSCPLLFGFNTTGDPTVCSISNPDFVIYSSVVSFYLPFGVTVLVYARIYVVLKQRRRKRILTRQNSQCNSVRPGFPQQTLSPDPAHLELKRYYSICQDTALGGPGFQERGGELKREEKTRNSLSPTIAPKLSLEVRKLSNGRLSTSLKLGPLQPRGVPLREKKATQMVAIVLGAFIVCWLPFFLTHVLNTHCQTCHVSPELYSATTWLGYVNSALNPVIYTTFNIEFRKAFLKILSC
D2 ag-3: qHTS of D3 Dopamine Receptor Agonist: D2 Dopamine Receptor B-arrestin Agonist Counterscreen; shares compounds with D2 ag-1; DiscoveRx PathHunter D2 beta-arrestin, luminescence, 90 min; response scale: percent relative to full dopamine signal; Potency, µM (series often up to 76.9 µM), inactives show at the highest dose activation, usual class: activators; 2,300 tested, 5.9% active; AID 720507, 2013; also: potency is read from the fitted curve at half-maximal effect; % of control where 0% means no effect; nearly all actives have a fitted effect of over 70% in size
The depositor's hits bear a star; ? = inconclusive; . = not tested or not shown. Unless noted, calls follow the shape of the dose curve; as a rule, active = well fitted activation curve with a large enough effect; inconclusive = small, poorly fitted or top-dose-only effect; inactive = flat fitted curve, though single readings scatter.

SMILES	D2 antag	D2 PAM-1	D2 PAM-2	D2 ag-1	D2 ag-2	D3 arrestin ag	D2 ag-3
COc1ccc(C2=CC(=O)C[C@H](c3ccc(OC)c(OC)c3)C2)cn1	-11	-3	-5	1	1	2%	4%
CC1CCN(C(=O)CSc2nc3ccccc3[nH]2)CC1	16	-15	-15	-1	-2	.	.
COc1ccc(-c2nc3ccccc3o2)cc1NC(=O)c1ccc(-c2cccc(Cl)c2C)o1	.	-1	.	0	.	.	.
CCCn1c(N)c(C(c2ccc(OC)cc2)N2CCN(c3ccccc3)CC2)c(=O)[nH]c1=O (centres undefined)	3	-10	-9	43*	7	-8%	7%
COCCn1c(SCC(=O)NCc2ccc3c(c2)OCO3)nnc1-c1c[nH]c2ccccc12	-9	-13	-1	64*	-3	3%	-2%
O=C(c1noc2c1CCCC2)N1CCCC(N2CCN(c3ccccc3F)CC2)C1 (centres undefined)	15	-14	-20	41*	2	1%	6%
O=C(CCN1CCN(c2ccccc2F)CC1)Nc1ccccc1F	86*	-2	-19	55*	8	?	?
Cn1nc(C(F)(F)F)c(-c2ccc(F)cc2)c1NC(=O)c1ccco1	-6	-3	-3	0	1	1%	2%
O=C(CSc1cccc(C(F)(F)F)c1)NC(=O)c1ccccc1	0	-7	-13	-2	-2	.	.
Nc1nc(CN2CCN(c3cccc(Cl)c3)CC2)nc(N2CCCc3ccccc32)n1	70*	-16	29	42*	?	16%	?
CC(C)(O)C#Cc1ccc(CN2CCN(C3CCCCC3)C(CCO)C2)s1 (centres undefined)	-7	-10	-12	42*	-1	-15%	2%
Cc1ccc(C(=O)N2CCN(C34CC5CC(CC(C5)C3)C4)CC2)o1	.	.	-13	.	0	-2%	1%
CCSc1oc(-c2ccco2)nc1S(=O)(=O)c1ccc(F)cc1	-7	16	-7	0	-3	.	.
Cc1c(C(=O)N(C)C)sc2c1c(=O)n(-c1ccc(Cl)c(Cl)c1)c(=O)n2CC(=O)Nc1ccc(Br)cc1F	.	.	.	1	.	.	.
O=C(CN1CCN(c2ccccn2)CC1)N1CC(O)CO1 (centres undefined)	12	-13	0	29	7	21%	6%
CCNC(=O)c1c(NC(=O)c2nc(S(=O)(=O)CC)ncc2Cl)sc2c1CCCC2	.	.	.	2	.	.	.
CCn1c(=O)c(CCC(=O)N2CCN(c3ccccn3)CC2)c(C)c2c(C)nn(-c3ccccc3)c21	8	5	-4	15	6	22%	13%
O=S(=O)(NC1=NCCCCC1)c1ccc(Cl)cc1	-5	2	-4	3	-2	.	.
Cc1ccc(C)c(N2CCN(CCCNC(=O)C3COc4ccccc4C3)CC2)c1 (centres undefined)	.	-24	.	1	.	.	.
O=C(NCCCN1CCN(c2cccc(Cl)c2)CC1)C1CCC(=O)N1Cc1ccccc1Cl (centres undefined)	40*	-23	-49	50*	2	6%	?
Nc1nc(C(=O)N2CCOCC2)nn1C(=O)c1ccc(Cl)cc1	23	6	0	0	0	-12%	-10%
CCCCN(C)CCNC(=O)c1ccc2c(c1)NC(=O)C(N1CCCCC1)S2 (centres undefined)	73*	-21	-42	50*	-1	?	15%

Screening data: PubChem BioAssay, National Center for Advancing Translational Sciences (NCATS)
